Results on 40 compounds are retold here after PubChem BioAssay (EPA / NIEHS).

What is called AC50 is the concentration giving half of the maximal activity seen.

Calls of active or inactive are those of the source. How the source made its calls: active means hit-call score of the fitted dose curve at least 0.9, where 1 is the maximum; inactive means score below 0.9.

This experiment in a line: ATG_AP_1_CIS: Attagene CIS-FACTORIAL HepG2 Assay for human Activator Protein 1 (AP-1) (AID 2282931). The following applies: HepG2 Attagene cis-factorial AP-1 reporter mRNA; actives raise or lower the signal. As for the experimental part:
ATG_CIS is a cell-based, multiplexed-readout assay that uses HepG2, a human liver cell line, with measurements taken at 24 hours after chemical dosing in a 24-well plate.ATG_AP_1_CIS is one of 52 assay component(s) measured or calculated from the ATG_CIS assay. It is designed to make measurements of mRNA induction, a form of inducible reporter, as detected with fluorescence intensity signals by Reverse transcription polymerase chain reaction (RT-PCR) and Capillary electrophoresis technology.Data from the assay component ATG_AP_1_CIS was analyzed into 1 assay endpoint. This assay endpoint, ATG_AP_1_CIS, was analyzed with bidirectional fitting relative to DMSO as the negative control and baseline of activity. Using a type of inducible reporter, measures of mRNA for gain or loss-of-signal activity can be used to understand the reporter gene at the transcription factor-level as they relate to the gene FOS and JUN. Furthermore, this assay endpoint can be referred to as a primary readout, because this assay has produced multiple assay endpoints where this one serves a reporter gene function. To generalize the intended target to other relatable targets, this assay endpoint is annotated to the dna binding intended target family, where the subfamily is basic leucine zipper.
Human liver HepG2 cells are transiently transfected with multiple reporter transcription units (MRTUs) in 6-well plates using FuGene 6 reagent (Roche; 3 ml FuGene/1 mg DNA). The MRTU constructs are regulated by a cis-regulating element (promoter). […] A major difference between the CIS and TRANS system is that in CIS activities of endogenous TFs are measured, whereas the TRANS assay evaluates changes in activities of exogenous, chimeric NR-Gal4 proteins. […] At the end of 24 hour incubation, total RNA was isolated using TriZol reagent (Invitrogen). The isolated RNA is then reverse-transcribed using oligo(dT) primer and Mo-MLV reverse transcriptase (Invitrogen) with DNAse I (Ambion) treatment for 30 min. The one-tenth of the produced cDNA was amplified by PCR using Taq DNA polymerase (Invitrogen) and two reporter sequence-specific primers. The PCR products were fluorescently labeled by primer extension with 6-arboxyfluorescein (6-FAM) 5'-labeled reporter sequence-specific primer (2 min at 95 C, 20 s at 68 C and 10 min at 72 C) and these products were digested with 5U of HpaI (New England Biolabs) for 2h at 37 C. The fragments were purified using Qiaquick PCR columns (Qiagen), analyzed on an ABI 3130xL genetic analyzer (Applied Biosystems) with peak positions identified by using a set of X-rhodamine (ROX)-labeled MapMarker1000 molecular weight standards (BioVentures). The raw capillary electrophoresis data was processed using Attagraph software (Attagene).
On to `CCc1ncc(C)[nH]1`, for which the call was inactive.

Regarding `Nc1c(S(=O)(=O)O)cc(Br)c2c1C(=O)c1ccccc1C2=O`, the call was inactive.

For the compound `CN(C)CCOC(C)(c1ccccc1)c1ccccn1` (stereo not given), the result was inactive.

Take `Nc1ccc(Cl)c([N+](=O)[O-])c1`: the compound was called inactive.

For `Oc1ccc2cc(SSc3ccc4cc(O)ccc4c3)ccc2c1`, the AC50 is 100 µM (active).

As to `CC(C)CCCCCCc1ccc(OCCOCCO)cc1`, the outcome was inactive.

On to `CCOC(=O)C1OC1c1ccccc1` (stereo not given), for which the AC50 is 43.6 µM (active).

`CC(=O)Nc1ccc(C(=O)CCl)cc1`: the AC50 is 56.5 µM (active).

Turning to `COc1ccc(CCO)cc1`, the call was inactive.

With `C=Cc1ccncc1`, the outcome was inactive.

As for `CCCCN(CCCC)C(=O)N(CCCC)CCCC`, the AC50 was 58.5 µM (active).

Regarding `CCC(=O)OCCOc1ccccc1`, the compound was classed as inactive.

Take `CCCC(C)C(O)CC` (stereo not given): the result was inactive.

Turning to `CCCCCCCCCC(=O)OC`, the call was inactive.

With `COC(CC(C)CCCC(C)(C)O)OC` (stereo not given), the result was inactive.

On to `CC(CN=Cc1ccccc1O)N=Cc1ccccc1O` (stereo not given), for which the AC50 was 100 µM (active).

On to `N[C@@H](Cc1cc(I)c(Oc2cc(I)c(O)c(I)c2)c(I)c1)C(=O)O`, for which the compound was classed as inactive.

On to `O=C1OC(=O)c2c(Cl)c(Cl)c(Cl)c(Cl)c21`, for which the result was inactive.

Regarding `CC(C)NCC(O)COc1ccc(CC(N)=O)cc1` (stereo not given), the compound was classed as inactive.

Consider `C=CCCC(=O)/C=C/C1C(C)=CCCC1(C)C` (stereo not given), for which the AC50 was 121 µM (active).

For `COC(=O)c1ccc([N+](=O)[O-])cc1`, the outcome was inactive.

In the case of `CCCC(=O)c1ccccc1`, the result was inactive.

Consider `CC(C)(C)C1=CC(=O)C(C(C)(C)C)=CC1=O`, for which the result was inactive.

Take `Cc1c(OCC(F)(F)F)ccnc1CS(=O)c1nc2ccccc2[nH]1` (stereo not given): the compound was called inactive.

With `OCCc1ccccc1`, the result was inactive.

For `Clc1ccc(C(c2ccccc2Cl)C(Cl)Cl)cc1` (stereo not given), the AC50 is 100 µM (active).

Consider `CN1C(=O)c2ccccc2C1=O`, for which the compound was classed as inactive.

Turning to `COc1cc(Cl)c(OC)cc1N`, the compound was classed as inactive.

Turning to `OCCOCCN1CCN(C2=Nc3ccccc3Sc3ccccc32)CC1`, the outcome was inactive.

As for `CCCCCCC(=O)c1ccccc1`, the AC50 was 154 µM (active).

As to `CCCCC(CC)COC(C)=O` (stereo not given), the result was inactive.

`c1ccc2cc(Nc3ccc(Nc4ccc5ccccc5c4)cc3)ccc2c1`: the call was inactive.

Turning to `CCOC(=O)[C@@H](C)Oc1ccc(Oc2nc3ccc(Cl)cc3o2)cc1`, the outcome was inactive.

As for `CC(C)Nc1nc(N)nc(Cl)n1`, the result was inactive.

As to `O=P(O)(O)O`, the outcome was inactive.

Take `CCCC[P+](CCCC)(CCCC)CCCC`: the compound was called inactive.

In the case of `CCC(=O)O[C@@H]1C[C@H]2CC[C@]1(C)C2(C)C`, the compound was called inactive.

For the compound `NCCNc1cccc2ccccc12`, the compound was classed as inactive.

With `CCOc1ccc(N=Nc2ccc(C=Cc3ccc(N=Nc4ccc(OCC)cc4)cc3S(=O)(=O)O)c(S(=O)(=O)O)c2)cc1`, the outcome was inactive.

Take `COc1cc([C@@H]2c3cc4c(cc3[C@@H](O[C@@H]3O[C@@H]5CO[C@@H](C)O[C@H]5[C@H](O)[C@H]3O)[C@H]3COC(=O)[C@H]23)OCO4)cc(OC)c1O`: the compound was classed as inactive.
